Results on 14 molecules are retold here after PubChem BioAssay.

Assay [1] concerns Wnt5a (protein binding on small-molecule microarray). The experiment in a line: Wnt5a binders on small-molecule microarray, primary screen, biophysical, 635/667 nm fluorescence (AID 1142).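 Note: fluorescence read at 667 nm with signal to noise per printed feature.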 As to conditions: 635 nm fluorescence, higher = more signal.
A short description of assay [2]: cell viability in Huh7 cells, primary screen, cytotoxicity control for HCV replication inhibitor project, CellTiter-Glo luminescence, basal, 48 h (AID 1143).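 Note: Huh7 hepatoma cells carrying a hepatitis C replication reporter with no stimulus; test concentration not given here.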 As to conditions: Huh7 HCV replicon, higher = more signal, called active from +8 up or from −8 down. (In general: ATP-based viability assays read luminescence as a measure of living cells.)
The nature of assay [3]: P. aeruginosa biofilm formation inhibitors, primary screen, PAO1 strain, BacTiter-Glo luminescence, LB-PBS (AID 1144). As to conditions: 12 h, higher = more signal.
Assay [4] in a line: CREB reporter modulators without forskolin, primary screen, cell-based, PC12, CRE-LacZ reporter, unstimulated (AID 1145). As to conditions: no forskolin, luminescence, 4.5 h, higher = more signal, called active from +8 up or from −8 down.
Assay [5] can be described thus: CREB reporter modulators under forskolin, primary screen, cell-based, PC12, CRE-LacZ reporter, forskolin-stimulated (AID 1146).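 Note: PC12 cells with 6xCRE LacZ reporter stimulated by forskolin 10 µM; beta-galactosidase reporter signal reflecting CREB driven transcription.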 To be noted: luminescence, 4.5 h, higher = more signal, called active from +8 up or from −8 down.
Assay [6] deals with Streptavidin (Streptomyces avidinii) (UniProt P22629). The experiment in a line: streptavidin binders on small-molecule microarray, primary screen, artefact control for SMM compound annotation, biophysical, 635/667 nm fluorescence (AID 1147).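 Note: signal reflects streptavidin binding to arrayed compounds as a control protein.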 As to conditions: streptavidin binding, higher = more signal.
Sequence of Streptavidin (Streptomyces avidinii) (P22629 whole entry, looked up): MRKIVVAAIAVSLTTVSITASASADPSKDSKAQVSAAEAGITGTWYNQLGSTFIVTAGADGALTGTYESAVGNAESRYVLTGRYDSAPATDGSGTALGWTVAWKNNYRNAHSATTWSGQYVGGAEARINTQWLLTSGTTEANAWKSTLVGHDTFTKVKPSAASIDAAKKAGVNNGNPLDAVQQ
Assay [7] can be described thus: small-molecule binders of probe aInhba, primary screen, biochemical, small-molecule microarray, 635/667 nm fluorescence (AID 1148).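 Note: score merges 667nm spot fluorescence with signal-to-noise for antibody binding to printed compounds.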 As to conditions: higher = more signal.
Assay [8] concerns the target Torsin-1A (Homo sapiens) (UniProt O14656). The experiment in a line: torsin A binders from cell lysate, primary screen, small-molecule microarray, wild-type, 635/667 nm (AID 1149). To be noted: COS7 hTOR1A-WT lysate, 635 nm fluorescence, higher = more signal.
Assay [9] has the same target. The experiment in a line: small-molecule binders of mutant TOR1A in lysate, primary screen, cell lysate, small-molecule microarray, COS7 lysate, 635/667 nm fluorescence (AID 1150).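 Note: score pools 667 nm emission and signal to noise measuring lysate protein binding.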 As to conditions: COS7 hTOR1A mutant lysate, 635 nm fluorescence, higher = more signal.
The subject of assay [10] is Sonic hedgehog protein (Shh). The assay is described as follows: small-molecule binders of Shh protein, primary screen, biochemical, small-molecule microarray, 635/667 nm fluorescence (AID 1151).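 Note: Shh protein binding to compounds spotted on small-molecule microarray slides; score combines spot fluorescence intensity with signal-to-noise across triplicate slides.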 As to conditions: small-molecule microarray binding, 635 nm fluorescence; higher = more signal.

Activity calls are given as the source filed them. Unless noted, the rule behind the calls is not given here.

Sequence of Torsin-1A (Homo sapiens) (O14656 whole entry, looked up): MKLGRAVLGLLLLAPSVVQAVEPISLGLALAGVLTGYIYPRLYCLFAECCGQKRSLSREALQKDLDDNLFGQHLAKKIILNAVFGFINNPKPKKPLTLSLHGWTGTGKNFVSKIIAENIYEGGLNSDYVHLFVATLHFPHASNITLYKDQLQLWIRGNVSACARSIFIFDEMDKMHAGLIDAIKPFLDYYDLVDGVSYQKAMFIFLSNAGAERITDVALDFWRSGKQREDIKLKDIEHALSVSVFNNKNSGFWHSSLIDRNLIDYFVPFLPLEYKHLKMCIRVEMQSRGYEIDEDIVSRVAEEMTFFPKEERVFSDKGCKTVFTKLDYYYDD

As for `COC(=O)[C@@]1(Cc2ccc(OC)cc2)[C@H]2c3cc(C(=O)N(C)C)n(CCc4c[nH]c5ccc(O)cc45)c3C[C@H]2CN1C(=O)c1ccccc1`, the composite z-score in [1] is 0.292; in assay [6] it was 1.65; in [7], 0.765; with Torsin-1A (Homo sapiens) [8] it was 0.0612; in the assay with Torsin-1A (Homo sapiens) [9], 0.263; in assay [10], -0.428. Also, the z-score is -2.69 (inactive) in assay [2], 0.255 (inactive) in assay [3], 0.383 (inactive) in assay [4] and -0.292 (inactive) in assay [5].
Regarding `CO[C@H]1O[C@H](CO)[C@@H](OC(=O)c2ccc(Br)cc2)[C@@H]2OC(=O)[C@@H](Cc3ccc4ccccc4c3)C/C=C/C[C@H](Cc3ccc4ccccc4c3)C(=O)O[C@@H]12`, the composite z-score was 0.18 in assay [1]; 0.48 in assay [6]; -0.103 in assay [7]; 0.0121 with Torsin-1A (Homo sapiens) [8]; 0.625 with Torsin-1A (Homo sapiens) [9]; -0.219 in [10]. In addition, the z-score is -2.88 (inactive) in assay [2], 0.4 (inactive) in [3], 0.139 (inactive) in [4] and -0.433 (inactive) in [5].
With `Cc1ccc(S[C@]2(C(=O)NCc3ccccc3)CC(=O)N(C(C)C)[C@@H]2c2ccc(CO)cc2I)cc1`, the composite z-score in [1] was 0.292; in assay [6], -0.505; in [7] it was 0.0028; in the assay with Torsin-1A (Homo sapiens) [8] it was -0.0397; in the assay with Torsin-1A (Homo sapiens) [9], -0.609; in assay [10] it was -1.37. Also, the z-score was -1.11 (inactive) in [2], 0.201 (inactive) in assay [3], 0.208 (inactive) in assay [4] and 1.95 (inactive) in assay [5].
Regarding `COC(=O)[C@@]1(Cc2ccccc2)[C@H]2c3cc(C(=O)N4CCCC4)n(Cc4cc(F)cc5c4OCOC5)c3C[C@H]2CN1C(=O)c1ccccc1`, the composite z-score in assay [1] is 0.503; in assay [6], 0.503; in assay [7], 0.0982; with Torsin-1A (Homo sapiens) [8], -0.0566; with Torsin-1A (Homo sapiens) [9], 1.26; in assay [10], -0.457. Also, the z-score in assay [2] was 0.147 (inactive); in assay [3], -0.511 (inactive); in assay [4] it was -0.185 (inactive); in [5] it was 0.444 (inactive).
Turning to `CCOC(=O)C[C@H]1[C@H](OC(=O)c2ccccc2-c2ccccc2)[C@@H](NC(=O)c2ccc3ccccc3n2)c2cc(OCCCO)ccc2N1C(=O)c1ccc2ccccc2n1`, the composite z-score was 0.191 in [1]; 1.07 in [6]; -0.117 in assay [7]; -0.137 in the assay with Torsin-1A (Homo sapiens) [8]; -0.184 with Torsin-1A (Homo sapiens) [9]; 0.389 in assay [10]. Besides, the z-score in [2] is -0.688 (inactive); in assay [3] it was -1.37 (inactive); in [4], 1.22 (inactive); in assay [5], 0.305 (inactive).
With `O=c1cccc(-c2ccc(C(F)(F)F)cc2)o1`, the composite z-score was -0.281 in assay [1]; -0.43 in assay [6]; -0.0963 in [7]; -0.848 with Torsin-1A (Homo sapiens) [8]; -0.476 with Torsin-1A (Homo sapiens) [9]; -0.559 in assay [10]. The z-score is 0.421 (inactive) in [2], 0.634 (inactive) in [3], -0.275 (inactive) in assay [4] and -0.145 (inactive) in assay [5].
For the molecule `CC(C)(C)OC(=O)CC[C@]1(C(=O)NCCN2CCOCC2)N=C(c2ccc(OCCCO)cc2)O[C@H]1c1ccccc1`, the composite z-score is 0.298 in assay [1]; 0.541 in [6]; 0.165 in [7]; -0.357 with Torsin-1A (Homo sapiens) [8]; 0.833 with Torsin-1A (Homo sapiens) [9]; -1.23 in [10]. Also, the z-score in assay [2] is 0.268 (inactive); in assay [3], -0.375 (inactive); in assay [4], -0.174 (inactive); in assay [5] it was -0.266 (inactive).
As for `C=CCN1C(=O)[C@@]2(CCC(=O)OC(C)(C)C)N=C(c3ccc(OCCCO)cc3)O[C@H]2c2ccccc21`, the composite z-score in assay [1] is 0.228; in [6] it was 0.57; in assay [7], 0.0588; with Torsin-1A (Homo sapiens) [8], -0.0862; with Torsin-1A (Homo sapiens) [9], 0.0147; in [10] it was 0.832. Besides, the z-score was -4.68 (inactive) in assay [2], 0.324 (inactive) in assay [3], 0.573 (inactive) in [4] and -2.25 (inactive) in [5].
Regarding `C=CCOC(=O)[C@@H]1[C@H]2C(=O)O[C@H](c3ccccc3)[C@H](c3ccccc3)N2[C@H](c2ccc(OCCOC(=O)[C@H]3C[C@H]4C(=O)N[C@@H](CCCCN(C)C)C(=O)N4[C@H]3c3cccc(OCCO)c3)cc2)[C@@]12C(=O)Nc1ccc(I)cc12`, the composite z-score in assay [1] was found to be 0.402; in assay [6], 0.458; in [7], 0.019; with Torsin-1A (Homo sapiens) [8], 1.61; with Torsin-1A (Homo sapiens) [9] it was 1.52; in [10], 2.05. Besides, the z-score in assay [2] is -0.015 (inactive); in assay [3], 0.172 (inactive); in assay [4] it was -0.801 (inactive); in [5], 0.387 (inactive).
For `CC(C)CNC(=O)[C@@H]1c2ccccc2C(=O)N(Cc2cc(F)cc(C(F)(F)F)c2)[C@H]1c1ccc(CO)cc1`, the composite z-score in assay [1] is 0.342; in assay [6], 0.111; in [7], 0.117; with Torsin-1A (Homo sapiens) [8], 0.71; with Torsin-1A (Homo sapiens) [9], 0.192; in [10], 0.465. Further, the z-score in assay [2] is -0.959 (inactive); in [3] it was 0.96 (inactive); in assay [4], 0.001 (inactive); in [5] it was -0.372 (inactive).
Regarding `COC(=O)Cn1c(C(=O)N2CCCC2)cc2c1C[C@H]1CN(C(=O)c3ccccc3)[C@@](Cc3ccc(F)cc3)(C(=O)OC)[C@@H]21`, the composite z-score in assay [1] was -0.164; in assay [6] it was 1.59; in assay [7] it was -0.123; with Torsin-1A (Homo sapiens) [8] it was 0.895; with Torsin-1A (Homo sapiens) [9] it was -0.137; in assay [10], -0.271. In addition, the z-score is -1.83 (inactive) in assay [2], -0.288 (inactive) in [3], -0.182 (inactive) in assay [4] and 0.105 (inactive) in assay [5].
Consider `COCCCNC(=O)[C@@]1(Sc2ccc(C)cc2)CC(=O)N(C2Cc3ccccc3C2)[C@@H]1c1ccc(CO)cc1I`, for which the composite z-score was -0.572 in assay [1]; -0.962 in assay [6]; -0.157 in [7]; -0.475 in the assay with Torsin-1A (Homo sapiens) [8]; -1.29 in the assay with Torsin-1A (Homo sapiens) [9]; -0.59 in [10]. For the same molecule, the z-score is -0.712 (inactive) in [2], -0.141 (inactive) in assay [3], 0.0909 (inactive) in assay [4] and 0.555 (inactive) in assay [5].
Take `C=CCOC(=O)[C@@H]1[C@H]2C(=O)O[C@H](c3ccccc3)[C@H](c3ccccc3)N2[C@H](c2ccc(OCCOC(=O)[C@H]3C[C@H]4C(=O)N[C@@H](CC(C)C)C(=O)N4[C@H]3c3ccc(O)cc3)cc2)[C@@]12C(=O)Nc1ccc(I)cc12`: the composite z-score in [1] is 0.504; in assay [6] it was 0.324; in assay [7], -0.102; in the assay with Torsin-1A (Homo sapiens) [8] it was 1.33; in the assay with Torsin-1A (Homo sapiens) [9], 1.33; in assay [10], 1.97. Further, the z-score was -0.141 (inactive) in assay [2], 0.0488 (inactive) in assay [3], 0.277 (inactive) in assay [4] and -1.14 (inactive) in [5].
Consider `CN1C(=O)C2C=CC(C(O)Cc3ccccc3)N(N(c3ccccc3)c3ccccc3)C2C1=O` (stereo not given), for which the composite z-score is 0.0159 in assay [1]; 2.18 in assay [6]; 0.191 in assay [7]; 0.0867 in the assay with Torsin-1A (Homo sapiens) [8]; 0.25 with Torsin-1A (Homo sapiens) [9]; -0.572 in assay [10]. The z-score was 0.443 (inactive) in assay [2], -0.597 (inactive) in assay [3], 0.264 (inactive) in assay [4] and 0.6 (inactive) in [5].
